{"source": "PubChem BioAssay AID624354", "about": "(Sanford-Burnham Center for Chemical Genomics, 2012)", "note": "The campaign covered roughly 360,000 compounds. About 3,800 (1.1%) were called active. For the sample, actives were picked, then their nearest neighbours and some compounds at random. A number with no mark means an inactive call.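 Rule for the calls: active = compounds causing at least 50% loss of cell viability in the single-dose screen, relative to plate controls; inactive = the rest.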", "data": [{"test": "viability loss with TRAIL in NB7+C8 cells, primary screen, TRAIL sensitizer project, cell-based, ATPlite luminescence (AID 624354)", "settings": "at 10 µM, active compounds read high", "values": [{"smiles": "O=C(NCc1cccnc1)c1ccccc1NC(=O)c1c(F)cccc1F", "inhibition (viability loss, TRAIL sensitization)": "-13.9%"}, {"smiles": "C(=N\\Nc1ccc2ccccc2n1)/c1ccc2c(c1)OCO2", "inhibition (viability loss, TRAIL sensitization)": "62.1% (active)"}, {"smiles": "COC(=O)Cc1ccc(OC2(C)CCN(Cc3ccc4c(c3)OCCO4)C2)cc1", "note": "(stereo not drawn)", "inhibition (viability loss, TRAIL sensitization)": "-7.8%"}, {"smiles": "O=C1c2ccccc2C(c2nc3ccccc3[nH]2)N1c1ccccc1", "note": "(stereo not drawn)", "inhibition (viability loss, TRAIL sensitization)": "-17.6%"}, {"smiles": "CCOC(=O)C1=C(c2ccccc2)N=C2SCC(=O)N2C1c1ccc(O)c(OC)c1", "note": "(stereo not drawn)", "inhibition (viability loss, TRAIL sensitization)": "-13.7%"}, {"smiles": "C=CCN(CC=C)S(=O)(=O)c1ccc(C(=O)Nc2nc3c(s2)CCc2ccccc2-3)cc1", "inhibition (viability loss, TRAIL sensitization)": "28.5%"}, {"smiles": "CN(Cc1ccccc1)S(=O)(=O)c1nnc(NC(=O)c2ccccc2F)s1", "inhibition (viability loss, TRAIL sensitization)": "-10.5%"}, {"smiles": "O=C(CN(C(=O)c1csnn1)c1cccc(F)c1)NCc1ccc(F)cc1", "inhibition (viability loss, TRAIL sensitization)": "-4.16%"}, {"smiles": "O=C(NNS(=O)(=O)c1ccccc1)c1cnn(-c2ccc(Cl)cc2)c1C(F)(F)F", "inhibition (viability loss, TRAIL sensitization)": "18.4%"}, {"smiles": "O=C(CCc1ccccc1)NCCc1cccs1", "inhibition (viability loss, TRAIL sensitization)": "-4.77%"}, {"smiles": "Cc1nc2cc(NC(=O)Nc3cccc(F)c3)ccc2n1C", "inhibition (viability loss, TRAIL sensitization)": "63.6% (active)"}, {"smiles": "Cc1ccc(C(=O)NNC2=Nc3cc([N+](=O)[O-])ccc3OC2)cc1", "inhibition (viability loss, TRAIL sensitization)": "-18%"}, {"smiles": "Cc1c(Cl)c([N+](=O)[O-])nn1CC(=O)NCCCN1CCOCC1", "inhibition (viability loss, TRAIL sensitization)": "27.8%"}, {"smiles": "Cc1cc(C)n2nc(C(=O)OCC(=O)N(C)CC(=O)Nc3ccc(F)cc3)nc2n1", "inhibition (viability loss, TRAIL sensitization)": "2.14%"}, {"smiles": "CC(=O)Nc1ccc(S(=O)(=O)NC(C)C(=O)OCCOc2ccc(F)cc2)cc1", "note": "(stereo not drawn)", "inhibition (viability loss, TRAIL sensitization)": "-1.76%"}, {"smiles": "CCC(=O)N(Cc1cc2ccccc2[nH]c1=O)c1ccc(OC)cc1", "inhibition (viability loss, TRAIL sensitization)": "-1.03%"}, {"smiles": "CCOC(=O)c1[nH]c(C)c(C(=O)OCC(=O)N2c3ccccc3CC2C)c1C", "note": "(stereo not drawn)", "inhibition (viability loss, TRAIL sensitization)": "6.75%"}, {"smiles": "Cc1ccccc1S(=O)(=O)NC(=O)C1(C)CCN1C(=O)C1(c2ccc(Cl)cc2)CC1", "note": "(stereo not drawn)", "inhibition (viability loss, TRAIL sensitization)": "-8.57%"}, {"smiles": "COc1ccc(C(C(=O)NC2CCCCC2)N(C(=O)CCl)c2ccccc2Cl)cc1", "note": "(stereo not drawn)", "inhibition (viability loss, TRAIL sensitization)": "94.5% (active)"}, {"smiles": "CCOc1ccc(-c2ccc(SCC(=O)N3CCOCC3)nn2)cc1", "inhibition (viability loss, TRAIL sensitization)": "50.6% (active)"}, {"smiles": "CCCC(O)(CCC)C(=O)NN(C(=O)CCl)c1cccc(C)c1", "inhibition (viability loss, TRAIL sensitization)": "5.97%"}, {"smiles": "CS(=O)(=O)N(Cc1ccc(Cl)cc1)c1ccc(C(=O)NCCSCc2ccco2)cc1", "inhibition (viability loss, TRAIL sensitization)": "-4.92%"}, {"smiles": "CCCNC(=O)C1(C)CCN1C(=O)Cc1ccc(-c2ccccc2)cc1", "note": "(stereo not drawn)", "inhibition (viability loss, TRAIL sensitization)": "5.54%"}, {"smiles": "O=C(Nc1nnc(Cc2ccc(Cl)cc2)s1)c1cccnc1", "inhibition (viability loss, TRAIL sensitization)": "2.47%"}, {"smiles": "COc1ccc(CCNCC(O)Cn2ccc3ccccc32)cc1OC", "note": "(stereo not drawn)", "inhibition (viability loss, TRAIL sensitization)": "-3.08%"}, {"smiles": "Cc1ccc(-c2cn3cc(C)ccc3n2)cc1", "inhibition (viability loss, TRAIL sensitization)": "87.8% (active)"}, {"smiles": "O=c1c(-c2ccccc2)cnc2n1CCS2", "inhibition (viability loss, TRAIL sensitization)": "-0.958%"}, {"smiles": "CCOC(=O)N1CCN(S(=O)(=O)c2ccc(C(=O)Nc3ccc(F)cc3F)cc2)CC1", "inhibition (viability loss, TRAIL sensitization)": "4.58%"}, {"smiles": "COc1ccc(S(=O)(=O)N2CCOCC2)cc1NC(=O)CC1CC2CCC1C2", "note": "(stereo not drawn)", "inhibition (viability loss, TRAIL sensitization)": "-19.8%"}, {"smiles": "CCCCCc1c(-c2ccc(OC)c(OC)c2)ncn1CCc1ccccc1OC", "inhibition (viability loss, TRAIL sensitization)": "51.2% (active)"}, {"smiles": "CC(C)(C)OC(=O)C[C@H]1C/C=C\\C[C@@H](CC(=O)N[C@H](CO)Cc2ccccc2)C(=O)NC[C@@H](c2ccccc2)OC1=O", "inhibition (viability loss, TRAIL sensitization)": "-2.43%"}, {"smiles": "Cc1ccc(NC(=O)CCOc2ccccc2)cc1S(=O)(=O)Nc1ccccc1Cl", "inhibition (viability loss, TRAIL sensitization)": "5.58%"}, {"smiles": "CS(=O)(=O)c1ccc(C(=O)NNC(=O)c2cccs2)cc1", "inhibition (viability loss, TRAIL sensitization)": "-3.16%"}]}]}
